# Measured values: PubChem BioAssay AID504332 (National Center for Advancing Translational Sciences (NCATS), 2011)
# Out of some 350,000 compounds screened, about 31,000 (8.9%) were called active. Not shown: some 15% with an inconclusive outcome. Calls come from the whole dose curve; as a rule, active = well fitted inhibition curve with a large enough effect; inconclusive = small, poorly fitted or top-dose-only effect; inactive = no such curve, though single readings can be large or run the other way. Shown is part of a subset that was picked to be rich in actives. A call without a number means that no potency is given here.
# Target: Histone-lysine N-methyltransferase EHMT2 (Homo sapiens) (UniProt Q96KQ7)
# Experiment: qHTS Assay for Inhibitors of Histone Lysine Methyltransferase G9a; note: nearly all actives have a fitted effect of over 75% in size
# Conditions: G9a H3K9 monomethylation, AlphaScreen, 2 h; series mostly up to 59 µM
# Summary of the method: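 Chemiluminescent proximity detection of H3K9 monomethylation, read after 10 min bead incubation in the dark. Reaction: 20 nM G9a, 500 nM biotin-H3K9 peptide, 20 uM SAM cofactor, 2 h, room temperature, following 15 min enzyme-compound preincubation.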
# Potency is the fitted concentration of half-maximal effect.
# Chain of Histone-lysine N-methyltransferase EHMT2 (Homo sapiens) (Q96KQ7 913-1193 limits assumed): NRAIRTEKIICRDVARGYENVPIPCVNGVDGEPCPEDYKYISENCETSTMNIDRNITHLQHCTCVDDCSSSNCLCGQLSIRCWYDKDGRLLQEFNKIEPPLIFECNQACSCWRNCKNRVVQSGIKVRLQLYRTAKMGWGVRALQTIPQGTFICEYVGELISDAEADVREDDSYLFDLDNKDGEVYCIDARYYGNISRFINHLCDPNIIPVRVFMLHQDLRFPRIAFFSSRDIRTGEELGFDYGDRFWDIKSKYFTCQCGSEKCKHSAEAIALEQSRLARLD
SMILES,Potency,"activity, negative = inhibition"
COc1ccc(-c2nc3ccccc3o2)cc1NC(=O)c1cc([N+](=O)[O-])ccc1N1CCOCC1,inactive,–
Cc1ccc(/C=N/NC(=O)Cn2ccc(C(F)(F)F)n2)o1,–,-9.13% [at 102 µM] (inactive)
O=C(NCCCNCc1ccccc1)c1ccc(/C=N/O)nc1,14.1 µM (active),–
Cc1cccc(NC(=O)c2nc[nH]c2C(=O)NCC(=O)OCc2ccccc2)c1,inactive,–
Cc1cc(NC(=O)CSc2ncc(C(=O)Nc3ccc(Cl)cc3)c(=O)n2C)no1,inactive,–
Cc1cc(C)n(-c2ccc(C(=O)O)cc2[N+](=O)[O-])n1,inactive,–
Cc1c(Cl)cnc(NC(=O)COC(=O)c2ccc(S(=O)(=O)NCc3ccco3)cc2)c1Cl,44.7 µM (active),–
COc1ccc(CC(=O)N2CC(=O)Nc3ccc(Br)cc3C2c2ccc(F)cc2)cc1OC (configuration not stated),inactive,–
Cc1ccc(/C=C2\SC(=S)N(CCC(=O)Nc3ccc(O)cc3)C2=O)cc1,inactive,–
COc1cc2cc(CN(CCN3CCCC3)C(=O)Nc3ccccc3Cl)c(=O)[nH]c2cc1OC,50.1 µM (active),–
Brc1ccc(CSc2ccc(-c3ccco3)nn2)cc1,inactive,–
COc1ccc(CNC(=O)c2cc3cccc(OC)c3oc2=O)cc1,inactive,–
COc1ccc(OCCCON2C(=O)c3ccccc3C2=O)cc1,inactive,–
Oc1ccccc1N1CCN(C(=S)NCc2ccccc2)CC1,31.6 µM (active),–
CC(C)CNC(=S)NNC(=O)c1nn(C)cc1Cl,inactive,–
COc1ccc(C(=O)c2oc3ccccc3c2NC(=O)COc2cccc(C)c2)cc1,inactive,–
Cn1nc(-c2ccccc2)c2cc([N+](=O)[O-])ccc21,inactive,–
COc1cc2c(cc1OC)C(COc1ccc(F)cc1)N(C(=O)c1ccccc1F)CC2 (configuration not stated),inactive,–
c1ccc(Nc2n[nH]nc2-c2ccccc2)cc1,inactive,–
CCCNC(=O)CCc1c(C)nc2c(c(C)nn2-c2ccccc2)c1C,inactive,–
Cc1nc2nc3c(cn2n1)C(=O)CC(c1ccccc1)C3 (configuration not stated),56.2 µM (active),–
Nc1nc(-c2ccccc2)cc(-c2ccccc2)n1,inactive,–
COc1ccc(C(=O)CC(=O)C(=O)Nc2cc([N+](=O)[O-])ccc2OC)cc1,–,13.4% [at 102 µM] (inactive)
N[C@@H](Cc1ccccc1)C(=O)N1CCOCC1,–,11.6% [at 2.33 µM] (inactive)
CCc1ccc(S(=O)(=O)c2nnn3c2nc(N2CCN(CC)CC2)c2sccc23)cc1,inactive,–

SMILES,Potency,"activity, negative = inhibition"
O=C(Nc1ccc(N2CCCCC2)cc1)c1cc(S(=O)(=O)N2CCOCC2)ccc1F,17.8 µM (active),–
COC(=O)c1nc(NC(=O)c2ccc(C(C)(C)C)cc2)n[nH]1,31.6 µM (active),–
Nn1c(SCC(=O)Nc2nccs2)nnc1-c1ccco1,28.2 µM (active),–
O=c1[nH][nH]c(=O)c2cc(N3CCCC3)ccc12,inactive,–
CN(C)CCOc1ccc(Cl)cc1C(C)(C)C,8.91 µM (active),–
Cc1ccc(Cn2c(=O)n(Cc3nc(-c4ccccc4)no3)c(=O)c3cc4c(cc32)OCO4)cc1,inactive,–
Cc1ccc(-c2cc(C(=O)Oc3ccccc3Cl)no2)cc1C,inactive,–
COc1ccc(C2CC(c3cccs3)=NN2c2ccccc2)cc1 (configuration not stated),inactive,–
CN(CC1CCCO1)S(=O)(=O)c1ccc(C(=O)Nc2ccc([N+](=O)[O-])cc2)cc1 (configuration not stated),inactive,–
Cc1ccc(S(=O)(=O)N2CCc3cc(C(=O)Nc4ccc(Cl)cc4C)ccc32)cc1,inactive,–
Cc1nc2ccccc2c(-c2ccccc2)c1C(=O)c1ccccc1,inactive,–
CCCCNC(=O)N1CCCC(N(C)CCc2ccc(OC)c(OC)c2)C1 (configuration not stated),inactive,–
CCc1nnc(NC(=O)CSc2nc3c(c(=O)n2-c2ccccc2OC)SCC3)s1,–,-12.8% [at 12.7 µM] (inactive)
Nn1c(SCC(=O)NC(=O)NC2CCCC2)nnc1-c1ccccc1F,inactive,–
COc1ccccc1N1CCN(C(=O)c2cc(-c3ccc(Cl)c(Cl)c3)on2)CC1,inactive,–
Cc1ccc(Oc2c(C(F)(F)F)oc3c(CN4CCCCC4)c(O)ccc3c2=O)cc1,inactive,–
Cc1cccc2sc(N(CCCN(C)C)C(=O)CCS(=O)(=O)c3ccccc3)nc12,22.4 µM (active),–
Nc1ccc2c3c(cccc13)C(=O)NC2=O,–,29.3% [at 12.7 µM] (inactive)
COc1ccc(C(=O)NC2CCN(C(=O)Nc3ccc(F)cc3)CC2)cc1,inactive,–
O=C1C(Cl)=C(N2CCOCC2)C(=O)N1c1ccccc1,–,3.23% [at 2.33 µM] (inactive)
CN(C)C(CNC(=O)c1cccc(S(=O)(=O)Nc2ccc(Br)cc2)c1)c1ccco1 (configuration not stated),50.1 µM (active),–
COc1ccc(C(=O)N2CCC(c3nc4ccccc4o3)CC2)cc1,inactive,–
CC(C)(C)OC(=O)N/N=C/c1cn(-c2ccccc2)nc1-c1cccnc1,inactive,–
COc1ccc(C2(C)NC(=O)N(CC(=O)c3ccc4c(c3)OCO4)C2=O)cc1 (configuration not stated),–,100% [at 102 µM] (inactive)
CCOCc1nnc(NC(=O)CCS(=O)(=O)Cc2ccccc2)s1,79.4 µM (active),–

SMILES,Potency,"activity, negative = inhibition"
Cc1ccccc1NC(=O)C(C)OC(=O)CCC(=O)N(CC(C)C)c1c(N)n(CC(C)C)c(=O)[nH]c1=O (configuration not stated),inactive,–
CCN(CC)c1ccc(NC(=O)CN2CCN(c3ccccn3)CC2)cc1,44.7 µM (active),–
O=S(=O)(Nc1ccc(-n2cnnn2)cc1)c1ccc(Cl)cc1,inactive,–
COc1ccc(-n2c(=O)c3ccccc3n(Cc3ccccc3Cl)c2=O)cc1,inactive,–
Cc1cccc(N2CCN(C(=O)c3cccc(S(=O)(=O)N4CCc5ccccc5C4)c3)CC2C)c1 (configuration not stated),–,1.73% [at 102 µM] (inactive)
Cc1ccc(CNC(=O)CCC(=O)N2Cc3ccccc3Oc3ncccc32)cc1,inactive,–
Cc1ccc(NN=Nc2nc3c([nH]2)c(=O)n(C)c(=O)n3C)cc1,1.58 µM (active),–
CC1CCC2(CC1)N=C(c1ccccc1)C(=O)N2CC(=O)Nc1ccc(F)c(Cl)c1 (configuration not stated),inactive,–
CC(CN1CCC(n2nccc2NC(=O)C2CCCC2)CC1)c1ccccc1 (configuration not stated),inactive,–
COC(=O)C1CCN(C(=O)c2ccc3oc(Cc4ccc(Cl)cc4)nc3c2)CC1,inactive,–
CSC(=S)N/N=C/c1c[nH]c2ccccc12,inactive,–
Cc1sc2c(c1C)c(=O)n(-c1ccccc1)c(=O)n2CC(=O)NCC1CCCO1 (configuration not stated),inactive,–
CCC(C)C(N=C1NS(=O)(=O)c2ccccc21)C(=O)N1CCC(C)CC1 (configuration not stated),inactive,–
O=C(COC(=O)c1ccccc1Br)Nc1nnc(-c2ccccc2)o1,inactive,–
COc1cc(-c2nnn(CC(=O)NCc3ccccc3)n2)cc(OC)c1OC,inactive,–
Cc1ccc(C(=O)N/C(=C/c2ccco2)C(=O)NCCc2c[nH]c3ccccc23)cc1C,inactive,–
O=C(CSc1nc2ccccc2c(=O)n1CCCO)NC1CC1,–,-11.2% [at 2.33 µM] (inactive)
Cc1ccc(OCc2nc3ccccc3n2C)cc1,–,4.42% [at 0.501 µM] (inactive)
COc1ccc(-n2c(SCC(N)=O)nc3c(oc4ccccc43)c2=O)cc1,inactive,–
COc1ccc(-c2nc3scc(CCNS(=O)(=O)c4cc(F)ccc4OC)n3n2)cc1OC,inactive,–
COC(=O)c1cc(C(=O)NC(C)C2CC3CCC2C3)cc([N+](=O)[O-])c1 (configuration not stated),inactive,–
COc1ccc(/C=C2\SC(=O)N(CCC(=O)NC3CCS(=O)(=O)C3)C2=O)cc1 (configuration not stated),inactive,–
CCOCCCNC(=S)Nc1ccc2nc(N3CCN(CC)CC3)cc(C)c2c1,31.6 µM (active),–
Cc1ccc(C(=O)COC(=O)C(Cc2c[nH]c3ccccc23)NC(=O)c2ccc(Br)cc2)cc1 (configuration not stated),inactive,–
Cc1ccc(C)n1C(Cc1ccccc1)C(=O)O (configuration not stated),35.5 µM (active),–

SMILES,Potency,"activity, negative = inhibition"
COCC1CCN(C(=O)c2ccc3oc(Cc4ccccc4)nc3c2)C1 (configuration not stated),inactive,–
CN1CN(C)c2ccc([N+](=O)[O-])c3cccc1c23,50.1 µM (active),–
CCN(CC)C(=O)CSc1nc2ccsc2c(=O)n1Cc1ccccc1Cl,inactive,–
CCCn1c2ccccc2c2cnn(CC(=O)NCCCOC(C)C)c(=O)c21,inactive,–
Cc1cccc(N2CCN(C(=O)/C=C/c3ccco3)CC2)c1C,11.2 µM (active),–
COc1ccc(CC(=O)NCC(=O)N/N=C/c2cc(Br)ccc2OC)cc1,inactive,–
O=C(Nc1ccc(Cl)cn1)Nc1cccs1,56.2 µM (active),–
CCCc1nc2c([nH]1)C(c1cccnc1)C(C#N)=C(N)O2 (configuration not stated),inactive,–
CCc1ccc(S(=O)(=O)Nc2ccc(C)c(NS(C)(=O)=O)c2)cc1,inactive,–
S=c1[nH]nc(-c2ccccc2)n1/N=C/c1c[nH]c2ccccc12,1.58 µM (active),–
COc1ccc(-c2cc(C(=O)N(C)Cc3ccccc3)c3ccccc3n2)cc1,inactive,–
Cc1nn2c3ccccc3nc2n(C)c1=O,inactive,–
COc1ccc(-c2cc(-c3ccc(F)cc3)nc3c2COc2ccccc2-3)cc1,inactive,–
CCS(=O)(=O)c1ccc(-c2cccc(NC(=O)c3ccc(Br)o3)c2)nn1,–,-22.3% [at 102 µM] (inactive)
CCOC(=O)c1c(C)[nH]c(C)c1S(=O)(=O)N1CCC(C(=O)Nc2ccc(C)c(Cl)c2)CC1,inactive,–
NC(=O)C(=O)N/N=C/c1ccc([N+](=O)[O-])o1,inactive,–
COc1ccc(Cc2nc3ccc(C(=O)NCc4ccccc4C)cc3o2)cc1,inactive,–
COc1ccccc1C(=O)Nc1ccc(C)c(S(=O)(=O)N2CCCCC2)c1,inactive,–
O=c1[nH]nc(CSCc2ccccc2Cl)[nH]1,inactive,–
CN(CCc1ccccn1)C(=O)c1ccc(OC2CCN(CCc3ccccc3)CC2)cc1,–,21.6% [at 102 µM] (inactive)
Cc1ccc(CN2CCCn3nc(C(=O)NCc4ccccc4Cl)cc3C2=O)cc1,inactive,–
O=S(=O)(c1ccc(Br)cc1)N1CCC(c2nc3ccccc3[nH]2)CC1,70.8 µM (active),–
